Screens from PubChem.
Shown are actives, neighbours in structure and some others; about 1.8% of the full set was active somewhere.
UBC9 SUMO inh – inhibitors of in vitro SUMOylation cascade, primary screen, biochemical, HTRF, uHTS; 290,000 tested, 0.36% active; HTRF SUMOylation assay, SAE1/SAE2 + UBC9; inhibition, % at 35 µM; SUMO-conjugating enzyme UBC9 (Homo sapiens), P63279; in the data active = inhibition above about 50%, passing the limit was not always enough
Target sequence (P63279 whole entry, looked up): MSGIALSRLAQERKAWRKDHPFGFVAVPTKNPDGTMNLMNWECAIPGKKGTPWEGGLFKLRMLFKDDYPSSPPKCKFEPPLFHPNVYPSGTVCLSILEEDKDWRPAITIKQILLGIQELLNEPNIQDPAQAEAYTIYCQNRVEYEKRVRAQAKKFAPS
NadD block – inhibitors of S. aureus NadD, primary screen, biochemical, colorimetric, uHTS. AID 602399, 2012. inhibition, % at 20 µM. Nicotinate-nucleotide adenylyltransferase NadD (Staphylococcus aureus N315). purified NadD enzyme, colorimetric absorbance read-out. 360,000 tested, 0.78% active; in the data active = inhibition above about 26%
pCIP destab – p/CIP-EGFP fusion destabilizers, primary screen, fluorescence, F442A cells | 16 h | decrease of EGFP signal, % at 10 µM | AID 1984, 2009 | Q05BA5 | 290,000 tested, 0.01% active;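 active = EGFP signal decrease of at least 30% at 10 µM or well 3 SD below plate mean, unless failing retest; inactive = the rest, including hits failing retest or dose response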
PHOSPHO1 block – PubChem AID 1565 | Phosphoethanolamine/phosphocholine phosphatase (Homo sapiens), Q8TCT1 | recombinant PHOSPHO1, absorbance phosphatase assay | inhibition, % at 13.3 µM | 290,000 tested, 1.1% active; in the data active = inhibition above about 60%
NadD conf – inhibitors of S. aureus NadD, confirmation, biochemical, colorimetric, single concentration; 2,000 tested, 13% active; inhibition, % at 20 µM; shares compounds with NadD block; purified S. aureus NadD, colorimetric enzyme assay; AID 624309, 2012; in the data active = inhibition mostly above about 42%, no sharp cut-off; inactive = mostly below about 42%
* hit, by the source's call; ! = repeats disagree.

How did COc1cc(/C=C/C(=O)CC(=O)/C=C/c2ccc(O)c(OC)c2)ccc1O do in these assays?
UBC9 SUMO inh: 43; NadD block: 56*; pCIP destab: -21; PHOSPHO1 block: -11; NadD conf: 52*

How did Cc1ccc(NS(=O)(=O)c2ccc(Cl)c(C(=O)Nc3ccccc3-c3nc4ccccc4[nH]3)c2)cc1C do in these assays?
UBC9 SUMO inh: 0; NadD block: 47*; pCIP destab: 14; PHOSPHO1 block: -16; NadD conf: 13

How did CCOc1ccc(NC(=O)CCNS(=O)(=O)c2ccc3c(c2)CC(C)N3C(C)=O)cc1 (centres undefined) do in these assays?
UBC9 SUMO inh: 11; NadD block: -8; pCIP destab: 3; PHOSPHO1 block: 48

How did Cc1ccc(NC(=O)Nc2nc3ccccc3s2)cc1NC(=O)Nc1nc2ccccc2s1 do in these assays?
UBC9 SUMO inh: 26; NadD block: 28*; pCIP destab: 6; PHOSPHO1 block: 16; NadD conf: 8

Results for Cc1nc(N2CCN(c3ccccn3)CC2)c2c(C)c(C(=O)Nc3ccc(Br)cc3C)sc2n1 ?
UBC9 SUMO inh: 5; NadD block: 30*; pCIP destab: -14; PHOSPHO1 block: 14; NadD conf: 5

What do the screens show for `Cc1cc(C)c2nc(NNC(=O)c3ccc(S(=O)(=O)N4CC(C)CC(C)C4)cc3)sc2c1` (centres undefined)?
UBC9 SUMO inh: -13; NadD block: 34*; pCIP destab: 4; PHOSPHO1 block: -16; NadD conf: 24

What do the screens show for `Cc1ccc(-c2cc(C(F)F)n3ncc(C(=O)Nc4c(C)nn(Cc5ccccc5Cl)c4C)c3n2)cc1`?
UBC9 SUMO inh: -29; NadD block: 33*; pCIP destab: -8; PHOSPHO1 block: 16; NadD conf: -2

Results for Cc1ccc(C)c(S(=O)(=O)c2c(N)n(/N=C/c3ccco3)c3nc4ccccc4nc23)c1 ?
UBC9 SUMO inh: 92; NadD block: 32*; pCIP destab: 3; PHOSPHO1 block: -5; NadD conf: 1

Results for O=C(N[C@H]1C/C=C\C[C@@H](CC(=O)N(CCO)Cc2ccccc2)C(=O)N[C@H](Cc2c[nH]c3ccccc23)COC1=O)OCC1c2ccccc2-c2ccccc21 ?
NadD block: 36*; NadD conf: 25

What do the screens show for `CCOc1cc(/C=N/NC(=O)c2cc(C)n(-c3ccc(F)cc3)c2C)ccc1O`?
UBC9 SUMO inh: 9; NadD block: 15; pCIP destab: 4; PHOSPHO1 block: 38

What do the screens show for `CCc1cc2c(=O)c(-c3cnn(-c4ccccc4)c3)c(C)oc2cc1OCC(=O)Nc1ccc(F)c(F)c1`?
UBC9 SUMO inh: -2; NadD block: 33*; pCIP destab: 8; PHOSPHO1 block: 3; NadD conf: 7

What do the screens show for `O=c1[nH]c(C(Cl)Cl)nc2sc3c(c12)CCN(Cc1ccccc1)C3`?
UBC9 SUMO inh: 40; NadD block: 32*; pCIP destab: -3; PHOSPHO1 block: -17; NadD conf: 59*

What do the screens show for `CC(=O)c1ccc(-n2c(SCC(=O)c3c[nH]c4ccccc34)nc3ccccc3c2=O)cc1`?
UBC9 SUMO inh: -15; NadD block: 37*; pCIP destab: -16; PHOSPHO1 block: -67; NadD conf: 27

What do the screens show for `Nc1ccn([C@@H]2O[C@H](CNS(=O)(=O)c3cc4ccccc4s3)[C@@H](O)[C@H]2O)c(=O)n1`?
NadD block: -1

How did O=C1Nc2ccccc2CN2C(=O)c3cc(Cl)ccc3NC(=O)C12 (centres undefined) do in these assays?
NadD block: -2

How did CCC(CC)C1C(C#N)=C(N)SC(N)=C1C#N do in these assays?
UBC9 SUMO inh: 23; NadD block: 2; pCIP destab: -6; PHOSPHO1 block: -6

Results for O=C(O)c1nn(Cc2ncc(-c3cccc(Cl)c3)o2)c(=O)c2ccccc12 ?
UBC9 SUMO inh: 6; NadD block: 34*; pCIP destab: -9; PHOSPHO1 block: 27; NadD conf: 16

Results for CCCOc1ccc(C(=O)NNC(=S)NC(=O)c2cc(-c3ccccc3)nc3ccccc23)cc1 ?
UBC9 SUMO inh: -41; NadD block: 62*; pCIP destab: -9; PHOSPHO1 block: -118; NadD conf: 13
